Bioassay records: PubChem BioAssay, National Center for Advancing Translational Sciences (NCATS)
Sm TGR inh – qHTS Assay for the Inhibitors of Schistosoma Mansoni Peroxiredoxins | Schistosoma mansoni thioredoxin glutathione reductase (TGR), Q962Y6 | purified TGR, DTNB reduction, TNB absorbance 405 nm | Potency, µM (series often up to 114 µM), for inactives: top-dose activity change, negative = inhibition, actives largely listed as inhibitors | hit rate 3% among 360,000; also: potency is read from the fitted curve at half-maximal effect; nearly all actives have a fitted effect of over 60% in size
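First, TGR (20 nM dispensed) and NADPH were mixed with compound. Second, a 15 min room-temperature incubation followed. Third, further NADPH and then DTNB were added to start the reaction. Finally, TNB absorbance was monitored kinetically.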
FMDV antiviral – High Throughput Screening for Foot and Mouth Disease Virus Antivirals; FMDV antiviral cell-based qHTS; Potency, µM (series often up to 57.9 µM), for inactives: top-dose activity change, negative = inhibition, actives largely listed as inhibitors; hit rate 1.2% among 410,000; AID 1159524, 2015; calls by dose curve; tested in HEK293T cells; also: read-out not given here; potency is read from the fitted curve at half-maximal effect; nearly all actives have a fitted effect of over 45% in size
HCV inhibitor – qHTS Assay for Inhibitors of Hepatitis C Virus (HCV). Potency, µM (top dose mostly 41.8 µM), for the others: at the highest dose activity change, negative = inhibition, hits mostly inhibitors. Huh7.5.1 HCVcc-Cre infection, luciferase reporter, 44 h. hit rate 3.4% among 340,000; also: potency is read from the fitted curve at half-maximal effect
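Cells seeded at 1,000/well and cultured 4 h, then compounds added followed by HCVcc-Cre virus (~0.5 moi). After 44 h further culture, luciferase substrate was added, plates held 15 min at room temperature, and luminescence read for 15 sec.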
HCMV antiviral – qHTS Assay for inhibitors of the human cytomegalovirus (HCMV); HFF cells, HCMV-luciferase reporter, 72 h; active compounds read low; activity change, negative = inhibition, % at 57.5 µM; hit rate 4.5% among 410,000; AID 1259415, 2018; in the data active = activity change below about -60%; inconclusive = no clear call, values can overlap the other calls; inactive = above about -39%
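HFF cells seeded 16 h at 37C, treated with compounds, infected with luciferase-reporter HCMV at MOI 1 PFU/cell; luciferase read at 72 h post infection, normalized to buffer-only and Salinomycin controls.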
VACV mCherry inh – qHTS for Stage-Specific Inhibitors of Vaccinia Orthopoxvirus: mCherry Reporter Primary qHTS. Vaccinia virus mCherry reporter infection, fluorescence. Potency, µM (top dose mostly 36.5 µM), for the others: at the highest dose activity change, negative = inhibition, usual class: inhibitors. hit rate 0.63% among 310,000. AID 720579, 2013; calls by dose curve; tested in A549 cells; also: potency is read from the fitted curve at half-maximal effect; nearly all actives have a fitted effect of over 35% in size
VACV Venus inh – qHTS for Stage-Specific Inhibitors of Vaccinia Orthopoxvirus: Venus Reporter Primary qHTS; Vaccinia virus Venus reporter expression, fluorescence; Potency, µM (top dose mostly 36.5 µM), for inactives: at the top dose activity change, negative = inhibition, usual class: inhibitors; hit rate 0.46% among 330,000; AID 720580, 2013; calls by dose curve; tested in A549 cells; also: potency is read from the fitted curve at half-maximal effect; nearly all actives have a fitted effect of over 30% in size
Starred values were filed as active, the others as inactive; i = inactive; ? = inconclusive; . = no result shown; [ ] = another dose, or the depositor's remark. Shown are actives, neighbours in structure and some others; about 9.3% of the full set was active somewhere. Unless noted, calls follow the shape of the dose curve; as a rule, active = well fitted curve in the direction sought with a large enough effect; inconclusive = small, poorly fitted or top-dose-only effect, or another doubt; inactive = no such curve, though single readings can be large; an effect the other way counts as inactive or inconclusive. % is scaled to controls: 0 for no effect and ±100 for the full control effect.

SMILES	Sm TGR inh	FMDV antiviral	HCV inhibitor	HCMV antiviral	VACV mCherry inh	VACV Venus inh
O=C(NCC(c1ccco1)N1CCCCC1)c1ccc(OCc2ccccc2)cc1 (stereo unspecified)	-10%	5%	-24%	3	-17%	-8%
COC(=O)Cn1c2ccccc2c(=O)n1C(C)C	.	-4%	.	-7	5%	-4%
Nc1nn2c(-c3ccccc3)cc(=O)[nH]c2c1N=Nc1ccc(Br)cc1	.	-3%	4%	9	16µM*	?
CCN(C(=O)CSc1nnc(Nc2cccc(C)c2C)s1)C1CCS(=O)(=O)C1 (stereo unspecified)	1%	-19%	22%	-7	i	-23%
CCOC(=O)c1ccc(-n2c(N)c(C(=O)NCc3ccco3)sc2=S)cc1	-3%	4%	4%	25	.	.
COc1ccccc1C1CC(c2ccc(NS(C)(=O)=O)cc2)=NN1S(=O)(=O)c1ccccc1 (stereo unspecified)	-6%	13%	-15%	-25	.	.
O=C(N/C(=C/c1ccc(Br)cc1)c1nc2ccccc2[nH]1)c1ccco1	-4%	.	-5%	1	?	-20%
CN(C)C(=O)c1ccc(NC(=O)c2cccc(S(=O)(=O)N3CCCc4ccccc43)c2)cc1	2%	-28%	?	?	-14%	-18%
Cc1ccc(COc2ccsc2C(=O)O)cc1	0%	1%	6%	15	-3%	8%
CC(C)(C)c1ccc(Oc2ccc(NC(=O)c3ccccc3C(=O)O)cn2)cc1	?	?	?	-63*	.	.
CCOC(=O)N1CCN(C(=O)Cc2c(C(=O)O)n(C)c3ccccc23)CC1	5%	-8%	3.5µM*	?	-14%	1%
Cc1cccc(N2CCN(S(=O)(=O)c3cc(-c4cc(C)no4)ccc3C)CC2C)c1 (stereo unspecified)	3%	0%	4µM*	?	.	.
COc1ccccc1N1CCN(C(=O)c2ccc(Cl)c(S(=O)(=O)N3CCOCC3)c2)CC1	2%	0%	0%	9	i	-14%
COc1ccccc1CNC(=O)CCC(=O)Nc1nnc(C(C)C)s1	9%	51%	5%	-23	.	.
Cn1c(C(C#N)C(=O)c2sc3ccccc3c2Cl)nc2ccccc21 (stereo unspecified)	-27%	-15%	-14%	-38	-5%	-11%
Cc1nnc(NC(=O)CN2CC(C)OC(C)C2)s1 (stereo unspecified)	-13%	10%	6%	6	i	-4%
O=C1C(=O)c2ccccc2C(O)=C1CC=C(Cl)Cl	.	?	-1%	-95*	?	20%
CC1(C)CC(=O)C(N=Nc2ccc(C(F)(F)F)cc2[N+](=O)[O-])=C(O)C1	4µM*	-17%	-31%	-37	-2%	-5%
COCCN1C(=O)c2oc3cc(C)cc(C)c3c(=O)c2C1c1cccc(O)c1 (stereo unspecified)	0%	-9%	.	-4	-2%	-2%
CC(OC(=O)c1cccs1)C(=O)NC1CCCCC1C (stereo unspecified)	-12%	-4%	-1%	-19	.	.
CCN(CC)C(=O)C1CCCN(C(=O)Nc2ccc3nsnc3c2)C1 (stereo unspecified)	4%	3%	32µM*	0	.	-18%
COc1ccccc1OCC(=O)Nc1nc2c(s1)CCCC2	-7%	20%	-5%	-67*	.	.
O=C1/C(=C/c2ccc(Cl)cc2)SC(=S)N1CCC(=O)N1CCCCC1CCO (stereo unspecified)	-5%	-19%	?	-86*	.	.
Cn1c(N)c(C(C[N+](=O)[O-])c2c(F)cccc2Cl)c(=O)n(C)c1=O (stereo unspecified)	-14%	-14%	-9%	?	-15%	?
CC1CC1C(=O)OCC(=O)Nc1cccc(S(=O)(=O)NC2=NCCCCC2)c1 (stereo unspecified)	8%	-8%	-6%	-25	-16%	-4%
SMILES	Sm TGR inh	FMDV antiviral	HCV inhibitor	HCMV antiviral	VACV mCherry inh	VACV Venus inh
COc1ccc(OC)c(C(=O)C(=O)c2cc(OC)ccc2OC)c1	.	-27%	?	-2	-5%	-5%
N=c1c2c(-c3ccccc3)c(-c3ccccc3)n(Cc3ccco3)c2ncn1CCO	?	?	13µM*	-5	-27%	?
O=P(Oc1ccc(Cl)cc1)(N1CC1)N1CC1	.	0%	13%	-3	-25%	-3%
O=c1[nH][nH]c2nc(C(F)(F)F)cc(C(F)(F)F)c12	-20%	7%	9%	8	.	.
Cc1cccn2c(CNCC3(c4ccccc4)CCCC3)c(C(=O)N3CCOCC3)nc12	-6%	-24%	-30%	-101*	-28%	-19%
Cc1cccc(NC(=O)c2cc(S(=O)(=O)N3CCCC3)cn2C)c1	-4%	-12%	4%	11	i	-14%
NC(=O)c1cccnc1Nc1cccc([N+](=O)[O-])c1	4%	38%	-8%	29	-27%	9%
CCOC(=O)c1ccc(NC(=O)C2CCCN(c3ncnc4onc(C)c34)C2)cc1 (stereo unspecified)	-1%	0%	.	-75*	-24%	-29%
Cc1cc(O)cc2c1C(c1ccc(F)cc1)CC1(CC(C)(C)NC(=S)N1)O2 (stereo unspecified)	40%	-22%	22µM*	.	-8%	-1%
Cc1cc(C)n(C(C[N+](=O)[O-])c2ccc(Cl)cc2)n1 (stereo unspecified)	0%	?	17%	-105*	-20%	-6%
COc1ccc(NC(=O)/C(Cl)=C(/Cl)S(=O)(=O)Cc2ccc(C)cc2)cn1	2.5µM*	22µM*	2.5µM*	.	.	14µM*
COc1cc(Nc2c3ccccc3nc3ccccc23)cc(OC)c1OC	-2%	-24%	?	-32	?	?
Cc1cc2n(n1)SC(Nc1cc(Cl)ccc1Cl)N2 (stereo unspecified)	16µM*	0%	7%	-20	.	.
CCOC(=O)[C@@H](C)N(Cc1ccc(OC)cc1)S(=O)(=O)N(Cc1ccccc1)[C@H](C(=O)OC)C(C)C	-8%	-21%	?	-79*	-24%	?
O=C(Nc1nnc(CC(=O)N2CCOCC2)s1)C1COc2ccccc2O1 (stereo unspecified)	5%	24%	19%	87	-12%	-3%
CCn1c(-c2ccc(C)cc2)nn(CC(=O)NCCc2ccccc2)c1=S	0%	11%	?	-103*	-14%	-25%
Cc1ccc(C)n1-c1ccc(N2CCOCC2)c([N+](=O)[O-])c1	35µM*	-10%	-6%	-31	.	.
Cc1nn(Cc2c(Cl)cccc2Cl)c(C)c1NC(=O)c1sc2ccccc2c1Cl	0%	0%	?	-85*	?	-24%
